Compounds with a hit are over-represented: about 6% of the library has one in this group of screens.
PLK1 PBD block: PLK1 (human) polo-box domain binding inhibition | P53350 | Plk1 PBD binding of FITC phosphopeptide, fluorescence polarization | Potency, µM, without a hit: max response, negative = inhibition, most hits filed as inhibitors | actives 2.8% (n = 360,000) | AID 720504; also: series mostly up to about 57 µM; nearly all actives have a fitted effect of over 65% in size
VDR inhibitor: vitamin D3 receptor (human) inhibition. Potency, µM, inactives show max response, negative = inhibition, most hits filed as inhibitors. P11473. VDR-SRC2-3 peptide fluorescence polarization, 2 h. actives 0.93% (n = 400,000). AID 504847
Target sequence (P11473 whole entry, looked up): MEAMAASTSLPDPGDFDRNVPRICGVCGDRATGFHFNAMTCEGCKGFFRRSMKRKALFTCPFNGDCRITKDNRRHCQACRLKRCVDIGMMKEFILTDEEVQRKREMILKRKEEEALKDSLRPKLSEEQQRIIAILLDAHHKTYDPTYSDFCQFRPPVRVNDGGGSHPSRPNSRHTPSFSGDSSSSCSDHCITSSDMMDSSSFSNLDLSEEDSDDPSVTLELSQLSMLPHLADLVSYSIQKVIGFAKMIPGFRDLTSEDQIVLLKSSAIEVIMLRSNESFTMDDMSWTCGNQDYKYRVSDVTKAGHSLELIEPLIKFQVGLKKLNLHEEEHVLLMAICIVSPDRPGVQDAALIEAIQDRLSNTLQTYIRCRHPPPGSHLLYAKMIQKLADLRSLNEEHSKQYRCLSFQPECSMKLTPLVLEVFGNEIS
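Reagent solutions, kept cold and dark, are dispensed first; compounds are then pinned in at 23 nl, plates briefly spun, and incubated 2 h at ambient temperature. Inhibition of VDR–SRC2-3 peptide binding is read by fluorescence polarization.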
Sfp inh: blocks B. subtilis Sfp PPTase activity. Q9F4F7. Biochemical Sfp PPTase activity, qHTS. Potency, µM, for inactives: largest response in the series, negative = inhibition, usual class: inhibitors. actives 3.5% (n = 310,000);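 also: the enzyme is Sfp with the accession as filed and its product quenches rhodamine fluorescence; 0% = enzyme reaction without inhibitor and -100% = no enzyme wells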
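Reaction rates are the 30-min fluorescence difference (ex 525, em 598 nm) in wells containing 15 nM Sfp, 5 uM rhodamine-CoA and 12.5 uM BHQ-2-YbbR at pH 7.6 with 10 mM MgCl2.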
Tau FP inhib: inhibitors of human tau fibril formation. P10636. K18 P301L tau heparin fibrillization, Alexa594 FP, 6 h. Potency, µM (doses to about 57.7 µM), for the others: at the top dose activity, negative = inhibition, actives largely listed as inhibitors. actives 0.39% (n = 280,000). AID 1468; also: nearly all actives have a fitted effect of over 55% in size
Target sequence (P10636 561-689 P618L limits assumed): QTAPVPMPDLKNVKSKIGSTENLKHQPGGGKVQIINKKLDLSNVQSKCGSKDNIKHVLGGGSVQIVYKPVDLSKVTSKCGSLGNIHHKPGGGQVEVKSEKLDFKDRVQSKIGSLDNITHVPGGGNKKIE
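FP of Alexa 594-tau after heparin (20 uM) induction. Substrate: human K18 P301L, 15 uM unlabeled, 0.24 uM labeled. Buffer 100 mM sodium acetate pH 7. 6 hr, 37 C.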
Tau fluor counter: counter-screen for tau fibril formation inhibitors | actives 0.93% (n = 280,000) | tau K18 P301L Alexa594 fluorescence, heparin fibrillization | Potency, µM (series often up to 57.7 µM), for the others: at the highest dose activity change, negative = decrease; also: nearly all actives have a fitted effect of over 55% in size
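Human K18 P301L tau (15 uM unlabeled plus 0.24 uM Alexa 594-labeled, final) in 100 mM sodium acetate pH 7 was mixed with compound and 20 uM heparin and incubated 6 hr at 37 C.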
Tau ThT inhib: blocks human tau fibril formation measured by thioflavin T. P10636. actives 2.1% (n = 270,000). recombinant tau K18 P301L, heparin-induced fibrillization, ThT fluorescence. Potency, µM (highest dose often 57.4 µM), for the others: at the highest dose activity, negative = inhibition, usual class: inhibitors; also: nearly all actives have a fitted effect of over 55% in size
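ThT emission at 510 nm, taken 1 hr after adding 30 uM dye, quantifies aggregates formed when 20 uM heparin acts on human tau K18 P301L for 6 hr at 37 C.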
An asterisk follows results filed as active; ? = inconclusive; / = not tested or not shown; [ ] = remark or other dose. Calls follow the shape of the dose curve; as a rule, active = well fitted curve in the direction sought with a large enough effect; inconclusive = small, poorly fitted or top-dose-only effect, or another doubt; inactive = no such curve, though single readings can be large; an effect the other way counts as inactive or inconclusive. Unless noted, % is scaled to controls: 0 for no effect and ±100 for the full control effect; potency is read from the fitted curve at half-maximal effect.

SMILES | PLK1 PBD block | VDR inhibitor | Sfp inh | Tau FP inhib | Tau fluor counter | Tau ThT inhib
Nc1nc(Sc2ccc(C(F)(F)F)cc2[N+](=O)[O-])n[nH]1 | -6.2% | 13.7% | 10.8% | -13.4% | -10.7% | -6.1%
O=C(OCc1ccccc1)c1cn(-c2ccccc2)nc1-c1ccncc1 | -4.0% | 4.1% | 89.1µM* | -0.8% | -12.7% | -8.6%
CC1NC(=O)c2cccnc2-n2c1nc1ccccc1c2=O (stereo not given) | -4.2% | / | / | / | / | /
COc1cc(/C=C2\COC/C(=C\c3ccc(O)c(OC)c3)C2=O)ccc1O | -2.1% | ? | 7.7% | ? | ? | 10µM*
CN(C)C(=O)c1ccc(-c2nc(Nc3ccccc3)c3ccccc3n2)cc1 | / | 39.8µM* | -6.5% | / | / | /
Cc1ccc(C(=O)N/C(=C/c2ccco2)C(=O)Nc2cccc(C)c2)cc1 | -23.0% | 6.9% | 35.5µM* | -1.5% | -18.5% | ?
Cn1c(-[n+]2c(-c3ccccc3)cc(-c3ccccc3)cc2-c2ccccc2)nc2cc([N+](=O)[O-])ccc21 | -13.4% | -12.0% | 22.4µM* | -1.9% | -20.1% | ?
CCc1ccccc1S(=O)(=O)Cc1ccc(C(=O)NCCc2ccc(C)cc2)o1 | / | -22.6% | / | 6.9% | -21.1% | ?
O=C(Cc1cc(=O)[nH][nH]1)N/N=C/c1c(Cl)cccc1Cl | 16.8µM* | -26.6% | 50.1µM* | -9.3% | ? | ?
COc1cccc(/C=C/C(=O)Nc2ccc(N3CCOCC3)cc2)c1OC | -5.7% | 0.0% | 7.3% | 1.6% | ? | 5.62µM*
O=C(O)CC(C(=O)O)N1C(=O)/C(=C/c2ccc(-c3nc4ccccc4s3)o2)SC1=S (stereo not given) | -8.1% | 50.1µM* | 8.91µM* | ? | -25.6% | 7.94µM*
CSc1nc(N2CCOCC2)c2c(c1C#N)CC(C)(C)OC2 | -6.0% | 3.5% | 16.8% | 0.8% | -9.6% | -1.4%
CC=CCn1c(SCc2ccccc2)nc2c1c(=O)[nH]c(=O)n2C | 26.7µM* | / | / | / | / | /
CCC(CC)=NNc1cccc([N+](=O)[O-])c1 | -1.9% | -8.6% | 4.5% | 6.2% | -1.6% | 5.5%
CCOC(=O)c1ccc(NC(=O)Cn2cnc3sc(C(=O)OCC)c(C)c3c2=O)cc1 | / | 10.8% | / | -12.8% | -15.1% | -14.9%
O=C(CC1CCCC1)Nc1cc(S(=O)(=O)N2CCOCC2)ccc1O | 5.97µM* | ? | / | / | / | /
Cc1cccc2c1-c1sc(C(=O)Nc3ccccc3N3CCN(C)CC3)cc1CO2 | -7.1% | -3.8% | 35.5µM* | 3.6% | -28.3% | /
O=C1C(=Cc2cccs2)Oc2ccccc21 | 1.2% | -9.5% | / | / | / | /
CC1Cc2c(COc3ccccc3)nc3c(c2CO1)CN(CCOc1ccccc1)CC3 (stereo not given) | / | / | 26.2% | 2.4%[11.6 µM] | -21.3%[11.6 µM] | -18.2%[11.5 µM]
CC(=O)N1CCc2cc(S(=O)(=O)CCC(=O)NCc3ccc(C)o3)ccc21 | -19.2% | -6.6% | 25.1µM* | / | / | /
COc1ccc(/C=N/Nc2nc(=O)[nH]nc2C)cc1[N+](=O)[O-] | -7.7% | 0.2% | ? | -3.6% | -8.1% | ?
CC(=O)OC1CC(OC(C)=O)[C@]2(C)C(CC(=O)[C@]3(C)C2CC[C@@]2(C)C(c4ccoc4)OC(=O)C4O[C@@]423)C1(C)C (stereo not given in full) | / | 28.2µM* | -10.2% | 31.6µM* | -21.3% | 25.1µM*
O=C(COC(=O)Cc1ccc(Cl)cc1)NCc1ccc(Cl)cc1 | -2.2% | / | / | / | / | /
Cc1ccc2nc(Nc3ccc4[nH]c(=O)[nH]c4c3)c(-n3nc(C)cc3C)nc2c1 | -1.8% | 4.4% | -6.4% | 15.0% | 11.2µM*[quencher] | ?
Fc1ccccc1NC(=S)Nc1cccc2cnccc12 | 29.9µM* | ? | 22.4µM* | ? | -15.5% | ?
SMILES | PLK1 PBD block | VDR inhibitor | Sfp inh | Tau FP inhib | Tau fluor counter | Tau ThT inhib
CCc1ccccc1NC(=O)CN(c1cccc(OC)c1)S(C)(=O)=O | 29.9µM* | 29.9% | 18.1% | -8.6% | -15.0% | -14.7%
CCN(CC)C(=O)C1CCN(c2ncnc3c2cnn3-c2ccc(C)cc2C)CC1 | -9.9% | -14.8% | 56.2µM* | 7.6% | -8.0% | -10.3%
COc1ccc(/C=N/NC(=O)c2ccc(NC(=O)C3CCCCC3)cc2)cc1O | -11.2% | -8.2% | 79.4µM* | / | / | /
NC(=S)NNc1cccc2cccnc12 | ? | ? | 3.16µM* | 7.94µM* | ? | 3.55µM*
CCOC(=O)c1sc(=S)n(-c2ccc(F)c(F)c2)c1N | 23.8µM* | 89.1µM* | 22.4µM* | -3.7% | -1.4% | -0.3%
Oc1ccc(Nc2nc(-c3ccccc3F)nc3ccccc23)cc1 | -1.6% | 16.0% | 9.5% | / | / | /
COc1ccccc1Nc1ccc(NS(=O)(=O)c2ccc(C(C)=O)cc2)cc1 | -8.7% | 13.2% | -3.3% | / | / | /
COC(=O)Cn1c(C)nc2ccccc21 | -2.3% | 2.9% | -2.3% | 2.7% | -2.3% | -3.0%
CCN1C(=O)[C@H]2[C@@H](c3ccc(-c4ccc(OC)cc4)cc3)N3CCCC[C@@]3(C(=O)OC)[C@H]2C1=O | 2.8% | 1.0% | / | / | / | /
Cc1ccccc1NC(=O)CN1C(=O)S/C(=C\c2ccc(-c3cc(C(=O)O)ccc3C)o2)C1=O | -19.9% | 12.4% | 35.5µM* | -5.4% | -4.4% | ?
O=C(CN1CCC(n2nnc3cc(F)ccc32)CC1)NCc1ccco1 | -10.3% | -4.7% | 56.2µM* | -7.6% | -15.7% | -11.7%
COc1ccc2oc(/C=C/N(C)C)c(C(=O)c3ccc(Cl)cc3)c2c1 | -8.0% | 18.3% | -6.4% | -13.6% | -12.1% | -8.8%
CSc1nncc(/C(C)=N/O)n1 | -13.0% | -5.5% | 17.1% | 3.2% | 19.9% | 6.7%
COc1ccc(C=C2SC(=O)NC2=O)cc1OC | -4.7% | 3.4% | / | / | / | /
Cc1ccc(-n2nc3c(=O)n(CCCC(=O)N4CCC(C(N)=O)CC4)nc(C)c3c2C)cc1 | 6.5% | 20.0% | 19.9% | / | / | /
c1ccc(CN2CCN(c3nc(NCc4ccco4)c4ccccc4n3)CC2)cc1 | 3.6% | -8.6% | 44.7µM* | 13.4% | ? | -15.0%
NC(=O)c1ncn([C@@H]2O[C@H](CNCc3cccc(OC4CCCC4)c3)[C@@H](O)[C@H]2O)n1 | -1.7% | -9.4% | / | / | / | /
CCOC(=O)c1sc(=S)n(CC)c1NC(=O)c1ccccc1C | 0.2% | -16.5% | 6.1% | -14.3% | -15.1% | -3.9%
CC(=O)Nc1ccc(S(=O)(=O)NC2=C(N3CCN(Cc4ccccc4)CC3)C(=O)c3ccccc3C2=O)cc1 | -6.2% | 5.4% | 7.1% | -9.5% | 14.1µM*[quencher] | 15.8µM*

Screens deposited in PubChem BioAssay by National Center for Advancing Translational Sciences (NCATS).
